p53ts 39C tox = cytotoxicity in p53ts cells at nonpermissive temperature; 1.5% of 130,000 active; Potency, µM (doses to about 46.1 µM), without a hit: at the highest dose activity change, negative = cell killing, most hits filed as cytotoxic; H1299-p53A138V viability at 39C, ATP luminescence, 24 h; further: on the % scale 0 is the no-effect control and ±100 the full control effect; nearly all actives have a fitted effect of over 55% in size
Imprint erasure = induces erasure of genomic imprints in mouse ES cells; mouse ES Peg3-LacZ reporter, beta-gal luminescence, 40 h; Potency, µM (highest dose often 60.7 µM), inactives show at the top dose activity change, positive = activation, most hits filed as activators; 0.02% of 110,000 active
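Each well holds 300 Peg3LacZ-Neo (maternal) female ES cells incubated 40 h at 37C, 5% CO2. LacZ is measured by BetaGlo luminescence, with AC50 and maximum efficacy derived from dose-response curves.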
IkB sig inh = inhibitors of IkB signaling in ABC-DLBCL cells | ABC-DLBCL IkBa-CBG/CBR dual luciferase ratio, 4 h; response scale: scaled: untreated 0%, proteasome inhibitor 100% | Potency, µM (highest dose often 57.1 µM), inactives show at the top dose IkBa stabilization activation | 0.04% of 110,000 active | AID 445; active means well fitted curve in the direction sought with a large enough effect in the signal ratio, not every such curve was filed as active; inconclusive means small, poorly fitted or top-dose-only effect, or a change in a side signal; the % refers to the signal ratio;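 further: the direction sought is a rising ratio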
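In this assay, an IκBα–CBG68 fusion accumulates when IKK-driven degradation is blocked; native CBR normalizes for cell number. OCI-Ly3 cells were treated 4 h with compound and doxycycline, then green and red light read after Chroma-Glo addition.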
p53ts 32C tox = p53ts cell cytotoxicity, permissive temperature. 0.93% of 130,000 active. Potency, µM (doses to about 46.1 µM), for inactives: top-dose activity change, negative = cytotoxicity, most hits filed as cytotoxic. H1299-p53A138V at 32C, ATP luminescence viability, 24 h;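 further: 0% = DMSO and -100% = full killing by reference compound; nearly all actives have a fitted effect of over 55% in size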
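ATP-content luminescence (ATPlite) read-out after 24 h compound exposure at 32C in H1299-p53A138V cells (600/well). Tested up to 46 uM. Normalized to DMSO (0%) and 100 uM tamoxifen (100% killing); Hill-fit AC50.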
* = called active by the depositor; ? = inconclusive; · = not tested or not shown; [ ] = remark or other dose. The list is not random: actives were taken first. Their share in the collection is about 1.7%. Unless noted, the call rests on the fitted dose curve; in most records, active means well fitted curve in the direction sought with a large enough effect; inconclusive means small, poorly fitted or top-dose-only effect, or another doubt; inactive means no such curve, though single readings can be large; an effect the other way counts as inactive or inconclusive. Potency means the concentration at half of the fitted maximal effect.

SMILES	p53ts 39C tox	Imprint erasure	IkB sig inh	p53ts 32C tox
CCc1ccc(-n2nc(CO)c(C(=O)NC)n2)cc1	16µM*	-6%[10.9 µM]	-1%	?
CC(C)Sc1ncc(Cl)c(C(=O)Nc2c(C(=O)Nc3ccccc3)oc3ccccc23)n1	-15%	8%[10.9 µM]	1%	17%
Cc1ccc(/C=C/c2onc(C)c2S(=O)(=O)N2CCC(C(=O)N3CCC(N(C)C(C)C)CC3)CC2)cc1	20µM*	-16%[10.9 µM]	0%	?
COc1ccc(-c2nc3scc(CCNS(=O)(=O)c4ccc(F)c(C(F)(F)F)c4)n3n2)cc1OC	-13%	5%[10.9 µM]	3%	-5%
COCCn1c(=O)c(CCc2ccccc2)nc2cnc(N3CCN(C)CC3)nc21	3%	·	-3%[11.4 µM]	-3%
Cc1ccc(C)c(N2CCN(C(=O)C3CCN(C(=O)c4cc5sccc5n4C)CC3)CC2)c1	-26%	-17%[10.9 µM]	?	28%
CCOC(=O)c1sc(NC(=O)COC(=O)CNC(=O)C2CCCCC2)c(C(=O)OCC)c1C	3.2µM*	·	·	?
Cc1ccc(NC(=O)Nc2cccc(C)n2)cc1	16µM*	-18%[10.9 µM]	12%	13µM*
Cc1cc(C2N=C(N)Nc3nc4ccccc4n32)c(C)n1-c1ccccc1Cl (centres undefined)	-9%	-42%	1%	-16%
COc1ccc(NC(=O)CCNS(=O)(=O)c2ccc3c(c2)CCCC(=O)N3)cc1	14%	19%[10.9 µM]	0%	-2%
COc1ccc2sc(NC(=O)c3ccco3)nc2c1	10µM*	-85%	?	10µM*
CC(=O)Nc1ccc(-c2cn3ccsc3n2)cc1	?	-48%	7%	10µM*
COc1ccc(Nc2nc(-c3cccc(Cl)c3)c3c(n2)-c2ccccc2OC3)cc1	-3%	-15%[10.9 µM]	-1%	8%
COc1ccc(NC(=O)c2nc(S(=O)(=O)Cc3ccc(C)cc3)ncc2Cl)cc1	6.3µM*	-30%[10.9 µM]	-4%	?
CCCC[C@H]1C[C@@H]1[C@@H]1N(C(C)=O)[C@H](c2cccc(OC)c2)CC12CC2	-28%	-15%	·	13%
O=S(=O)(c1cccc2c(Cl)cccc12)N1CCCNCC1	16µM*	-16%	?	-3%
Cc1cccc(NC(=O)CSc2nc3ccc(NC(=O)COc4ccccc4F)cc3s2)c1	10µM*	-14%[10.9 µM]	-2%	?
CCc1ccc(-n2c(=O)c3c(C)c(C(=O)N(C)C)sc3n(CC(=O)Nc3cc(Cl)ccc3C)c2=O)cc1	23%	16%[10.9 µM]	9%	4%
Cc1ccc(CNC(=O)c2ccc3c(c2)NC(=O)C(CS(=O)(=O)Cc2cccc(C)c2)N3)cc1 (centres undefined)	?	-5%[10.9 µM]	?	-19%
CCCCN1C(=O)c2[nH]nc(-c3ccccc3O)c2C1c1ccc(OCc2ccccc2)c(OC)c1 (centres undefined)	-11%	-11%[10.9 µM]	?	25%
Cc1cc(C(=O)CN2C(=O)C3CC=CCC3C2=O)c(C)n1-c1ccccc1 (centres undefined)	13µM*	-22%	3%	10µM*
Nc1ncnc2c1ncn2C1OC(CO)C(O)C1O (centres undefined)	0%	6%	·	18%
O=C(Nc1ccccc1-c1nc2ccccc2o1)c1ccc2c(c1)OCCO2	0%	-2%	-1%	-12%
CCc1cccc(C)c1NC(=O)Cn1nc(C)n2cccc2c1=O	13µM*	-8%[10.9 µM]	?	-4%
Cc1nn(-c2ccc(C(=O)O)cc2)c(N)c1-c1ccccc1	10µM*	-61%	?	7.9µM*
SMILES	p53ts 39C tox	Imprint erasure	IkB sig inh	p53ts 32C tox
c1cn2cc(-c3ccc4c(c3)OCO4)nc2s1	13µM*	-80%	0%	16µM*
CCc1nnc2n1N(C(C)=O)C(c1ccc(C(C)(C)C)cc1)=C(C(C)=O)S2	13µM*	-19%[10.9 µM]	?	-8%
CCC(=O)Nc1nc2ccc(S(C)(=O)=O)cc2s1	14%	·	·	-13%
CC1CCc2c(cc(-c3ccccc3)n2-c2ccc(C(=O)NC(C)C)cc2)C1 (centres undefined)	16µM*	-14%[10.9 µM]	0%	44%
O=C(NCc1ccc(F)cc1)C(=O)Nc1ccc2nc3n(c(=O)c2c1)CCCCC3	-5%	23%[10.9 µM]	-1%	1%
COCCCNC(=O)c1ccc(Cn2c(SCc3ccc(F)cc3)nc3cccnc32)cc1	·	·	·	11µM*
O=C(CCN1C(=O)c2ccccc2C1=O)Nc1ccc(-c2cn3ccsc3n2)cc1	?	-52%	-1%	-15%
O=C(CC1S/C(=N/N=C/c2cccs2)NC1=O)Nc1ccc(Cl)c(Cl)c1 (centres undefined)	8%	·	·	·
Cc1ccc2cccnc2c1	6%	3%	2%	-18%[1.84 µM]
CC(C)CNC(=O)NC1C(NC(=O)NCC(C)C)N(C)C(=O)N1C (centres undefined)	6.3µM*	-62%	?	5µM*
Cc1ccc(-n2c(C)cc(C3N=C(N)Nc4nc5ccccc5n43)c2C)c(C)c1 (centres undefined)	20µM*	-52%	?	?
CCC(=O)N1CCN(c2ccc(NC(=O)c3cc4ccccc4o3)cc2Cl)CC1	?	-14%	?	?
Cc1ccc(C(=O)Nc2ccc3c(c2)nc2n3CCSC2)cc1	?	-39%	?	7.9µM*
Nc1nc2c(s1)CCc1c-2cnn1-c1ccccc1	10µM*	-72%	?	13µM*
COc1ccc(CNC(=O)CCCN2C(=O)c3cccnc3Oc3ccc(Cl)cc32)cc1	·	·	·	-4%
OC[C@H]1O[C@@H](n2cnc3cncnc32)[C@H](O)[C@@H]1O	10µM*	-12%	·	?
CCCc1nn2c(C)c(-c3ccccc3)nc2s1	10µM*	-54%[10.9 µM]	13%	6.3µM*
Cc1nc2ccc(NC(=O)Cc3cccs3)cc2s1	10µM*	-41%	3%	16µM*
COc1cc(COc2cc(N)c(Cl)cc2C(=O)CCC2CCN(CCNS(C)(=O)=O)CC2)cc(OC)c1	32µM*	-21%	?	32µM*
COc1ccc(NC(=O)Cn2c(SCc3ccc(C)cc3)nc3cccnc32)cc1OC	·	·	·	3.2µM*
Cc1ccc(/C=C/c2onc(C)c2S(=O)(=O)N2CCC(C(=O)Nc3ccc(C)c(N(C)C)c3)CC2)cc1	-10%	-12%[10.9 µM]	?	4%
Cc1ccc(-c2nc3n(n2)C(c2ccccc2C)C=C(c2ccc(Cl)cc2)N3)cc1 (centres undefined)	-7%	1%[10.9 µM]	?	4%
c1ccc(C2=Nn3c(nnc3-c3n[nH]c4c3CCC4)SC2)cc1	-17%	-8%	18%	10%
CCCNC(=O)CCCN1C(=O)CCn2nc(-c3cccn3C)cc21	-11%	-7%[10.9 µM]	1%	7%
Cc1ccc(C)c(N2CCN(CCCNC(=O)c3cnn(-c4cccc(Cl)c4)c3C3CCN(C(=O)OC(C)(C)C)CC3)CC2)c1	?	-16%[10.9 µM]	?	?
CCCC(=O)Nc1cccc(-c2nc3cc(C)c(C)cc3o2)c1C	2.5µM*	-19%[10.9 µM]	?	2µM*
CCOC(=O)c1ccc(-n2c(CCC(=O)O)ccc2-c2ccccc2)cc1O	-16%	-4%[10.9 µM]	?	-8%
Cc1ccc(C)c(Cn2c(=O)n(CCCCC(=O)NCc3ccccc3Cl)c(=O)c3ccccc32)c1	25µM*	10%[10.9 µM]	3%	3%

From PubChem
